“And” between values parts separate entries of the source, which are not always exact repeats. Identical values can stand only once. The source made the active and inactive calls. Unless noted, no rule for the calls is given here.
Assays:
[1] = compound effects on lung adenocarcinoma cell viability – A549, calcein-AM fluorescence, 48 h, basal, profiling panel (AID 1162); settings: higher = more signal; also: test concentration not given here
[2] = compound effects on differentiated 3T3-L1 adipocyte viability – cell-based, 3T3-L1 adipocytes, calcein-AM fluorescence, 48 h, basal, profiling panel (AID 1163); settings: 3T3-L1 adipocytes viability, higher = more signal; also: test concentration not given here
[3] = compound effects on hepatocellular carcinoma cell viability – HepG2, calcein-AM fluorescence, 48 h, basal, profiling panel (AID 1164); settings: higher = more signal; also: test concentration not given here
[4] = compound effects on multiple myeloma cell viability – MM1S, calcein-AM fluorescence, 48 h, basal, profiling panel (AID 1165); settings: higher = more signal;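 also: viability of MM1S multiple myeloma cells under basal unstimulated conditions; test concentration not given here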
[5] = calcein-AM signal in unstimulated myeloma cells – cell-based, calcein-AM fluorescence, 48 h, PK04 Diversity Set, profiling panel (AID 1166); settings: RPMI8226 myeloma viability, higher = more signal;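 also: cells grown under basal conditions without added stimulus; test concentration not given here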
[6] = JC-1 mitochondrial signal, unstimulated HepG2 cells – cell-based, JC-1 fluorescence, 24 h, 100 nL compound, profiling panel (AID 1167); settings: HepG2 mitochondrial potential, higher = more signal; also: test concentration not given here
[7] = JC-1 mitochondrial signal, unstimulated adipocytes – cell-based, JC-1 fluorescence, 3T3-L1 adipocytes, 24 h, 100 nL compound, profiling panel (AID 1168); settings: JC-1 mitochondrial fluorescence, higher = more signal, called active from +8 up or from −8 down; also: test concentration not given here
[8] = JC-1 mitochondrial signal, unstimulated myeloma cells – cell-based, JC-1 fluorescence, RPMI8226, 24 h, 100 nL compound, profiling panel (AID 1169); settings: JC-1 mitochondrial potential fluorescence, higher = more signal; also: test concentration not given here
[9] = JC-1 mitochondrial signal, unstimulated MM1S myeloma – cell-based, JC-1 fluorescence, 24 h, 100 nL compound, profiling panel (AID 1170); settings: MM1S mitochondrial potential, higher = more signal; also: test concentration not given here
[10] = resazurin metabolic signal in A549 cells – cell-based, resazurin fluorescence, 24 h, PK04 Diversity Set, profiling panel (AID 1171); settings: A549 viability, higher = more signal, called active from +8 up or from −8 down; also: test concentration not given here
[11] = resazurin metabolic signal in HepG2 cells – cell-based, resazurin fluorescence, 24 h, PK04 Diversity Set, profiling panel (AID 1172); settings: HepG2 viability, higher = more signal; also: test concentration not given here
[12] = budding yeast growth changes without added modifier – OD600, strain BY4716, 24 h, basal condition, primary screen (AID 1173); settings: S. cerevisiae BY4716 growth, OD600, 24 h; higher = more signal, called active from +8 up or from −8 down
[13] = viability profiling in MM1S myeloma cells – cell-based, resazurin fluorescence, basal, 24 h, PK04 Diversity Set, profiling panel (AID 1174); settings: higher = more signal, called active from +8 up or from −8 down; also: test concentration not given here
[14] = target: Dihydroorotate dehydrogenase (quinone), mitochondrial (Plasmodium falciparum (isolate 3D7)) (UniProt Q08210); test: inhibition of P. falciparum DHODH – biochemical, C-terminal His tag, absorbance 600 nm, primary screen (AID 1175); settings: PfDHODH enzyme, DCIP absorbance 600 nm; higher = more signal, called active from +8 up or from −8 down;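 also: recombinant parasite enzyme with a five histidine tag at its C terminus; test concentration not given here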
[15] = inhibition of PAO1 biofilm formation – strain PAO1, LB-PBS medium, absorbance 600 nm, primary screen (AID 1176); also: test concentration not given here; settings: P. aeruginosa PAO1 growth/biofilm, A600, 12 h; higher = more signal
[16] = growth modulation of vineyard yeast isolate – strain RM11-1a, OD600, basal, 24 h, primary screen (AID 1177);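 also: cultures grown under basal conditions with no added stressor; test concentration not given here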; settings: S. cerevisiae RM11-1a growth, OD600, 24 h; higher = more signal, called active from +8 up or from −8 down
[17] = growth of efflux-deficient E. coli DRC39 – strain DRC39, OD650, 24 h, E. coli filamentation inducers, primary screen (AID 1178);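 also: growth measured as culture turbidity by optical density at 650 nm; test concentration not given here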; settings: E. coli DRC39 acrAB, higher = more signal, called active from +8 up or from −8 down
[18] = growth of efflux-deficient E. coli DRC39 – strain DRC39, OD650, 48 h, E. coli filamentation inducers, primary screen (AID 1179);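 also: screen aims at cell division blockers that make cells filament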; settings: E. coli DRC39 delta-acrAB growth, higher = more signal, called active from +8 up or from −8 down
[19] = viability profiling in RPMI8226 myeloma cells – cell-based, resazurin fluorescence, basal, 24 h, PK04 Diversity Set, profiling panel (AID 1180); settings: higher = more signal;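 also: RPMI8826 multiple myeloma cell line at 5000 cells per well; test concentration not given here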
[20] = target: E3 ubiquitin-protein ligase XIAP (Homo sapiens) (UniProt P98170); test: small molecules binding XIAP protein – biophysical, small-molecule microarray, fluorescence 635 nm, primary screen (AID 1181); settings: higher = more signal;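 also: score merges 667 nm emission and signal to noise over triplicate slides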
E3 ubiquitin-protein ligase XIAP (Homo sapiens), sequence (P98170 whole entry, looked up): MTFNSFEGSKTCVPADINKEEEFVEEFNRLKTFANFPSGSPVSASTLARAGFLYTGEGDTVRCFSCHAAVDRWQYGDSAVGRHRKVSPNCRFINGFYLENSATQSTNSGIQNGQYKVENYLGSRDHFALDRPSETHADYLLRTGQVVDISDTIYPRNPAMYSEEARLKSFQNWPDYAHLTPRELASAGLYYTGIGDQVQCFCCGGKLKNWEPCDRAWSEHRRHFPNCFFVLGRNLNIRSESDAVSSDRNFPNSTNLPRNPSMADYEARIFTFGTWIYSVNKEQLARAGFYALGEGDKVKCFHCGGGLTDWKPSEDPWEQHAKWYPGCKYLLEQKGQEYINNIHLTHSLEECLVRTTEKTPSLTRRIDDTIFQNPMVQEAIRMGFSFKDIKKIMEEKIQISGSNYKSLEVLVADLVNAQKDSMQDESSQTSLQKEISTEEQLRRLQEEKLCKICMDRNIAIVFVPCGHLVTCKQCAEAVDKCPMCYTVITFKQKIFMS

Dihydroorotate dehydrogenase (quinone), mitochondrial (Plasmodium falciparum (isolate 3D7)), sequence (Q08210 whole entry, looked up): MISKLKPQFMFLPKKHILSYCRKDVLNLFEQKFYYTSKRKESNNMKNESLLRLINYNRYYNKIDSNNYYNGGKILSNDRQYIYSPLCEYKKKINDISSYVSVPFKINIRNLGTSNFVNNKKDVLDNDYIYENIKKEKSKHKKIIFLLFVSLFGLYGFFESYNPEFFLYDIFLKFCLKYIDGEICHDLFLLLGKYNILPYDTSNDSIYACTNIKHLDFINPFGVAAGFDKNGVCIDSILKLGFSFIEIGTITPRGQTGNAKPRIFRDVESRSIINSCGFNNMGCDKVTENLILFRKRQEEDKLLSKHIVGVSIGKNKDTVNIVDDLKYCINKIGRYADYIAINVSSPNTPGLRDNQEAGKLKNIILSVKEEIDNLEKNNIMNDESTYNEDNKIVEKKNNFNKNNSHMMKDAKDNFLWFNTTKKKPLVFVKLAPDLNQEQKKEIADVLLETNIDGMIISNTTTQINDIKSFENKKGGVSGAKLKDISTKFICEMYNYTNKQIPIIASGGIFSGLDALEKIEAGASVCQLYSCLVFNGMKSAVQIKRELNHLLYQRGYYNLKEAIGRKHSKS

| Compound | z-score [1] | z-score [2] | z-score [3] | z-score [4] | z-score [5] | z-score [6] | z-score [7] | z-score [8] | z-score [9] | z-score [10] | z-score [11] | z-score [12] | z-score [13] | composite z-score [14] | z-score [15] | z-score [16] | z-score [17] | z-score [18] | z-score [19] | composite z-score [20] |
| --- | --- | --- | --- | --- | --- | --- | --- | --- | --- | --- | --- | --- | --- | --- | --- | --- | --- | --- | --- | --- |
| C=CCN(Cc1ccccc1)C(=O)C1N(c2c(Cl)cccc2CO)C(=O)C2C(C(=O)O)C3C=CC21O3 (stereo not given) | 1.45 and -0.228 | 0.38 and 0.802 | 1.07 and 0.0456 | 2.15 and 0.815 | 0.381 and -0.937 | 0.992 and -1.25 | 1.53 (inactive) and -0.0316 (inactive) | -0.817 and -0.0516 | 1.03 and 0.278 | 2.19 (inactive) and -0.851 (inactive) | 0.753 and -0.367 | -2.14 (inactive) and -0.245 (inactive) | 1.33 (inactive) and -0.324 (inactive) | -0.33 (inactive) and 0.994 (inactive) | -0.236 (inactive) and -0.329 (inactive) | -3.44 (inactive) and 0.92 (inactive) | 2.24 (inactive) and -0.745 (inactive) | 2.55 (inactive) and -0.89 (inactive) | 0.565 and -0.662 | 0.0379 and -0.051 |
| C=CCN(C(=O)C1N(c2c(Cl)cccc2CO)C(=O)C2C(C(=O)O)C3C=CC21O3)c1ccc(OC)cc1 (stereo not given) | -0.211 and 1.87 | 1.02 and 0.581 | -0.915 and 1.6 | 0.972 and -0.224 | -0.998 and 0.529 | -0.877 and 0.862 | -0.955 (inactive) and 0.659 (inactive) | -0.106 and -0.544 | 0.644 and 0.576 | -0.475 (inactive) and 1.02 (inactive) | -0.48 and 0.737 | -0.566 (inactive) and -0.241 (inactive) | -1.03 (inactive) and 0.874 (inactive) | -0.394 (inactive) and -0.0226 (inactive) | -0.137 (inactive) and -0.428 (inactive) | 0.344 (inactive) and -1.83 (inactive) | -0.237 (inactive) and 1.79 (inactive) | -0.293 (inactive) and 1.93 (inactive) | -0.509 and 1.06 | 0.281 and -0.152 |
| C=C[C@@H](OC)[C@H](O)c1ccc(OC)c(O)c1 | -0.72 and 0.387 | 1.21 and 1.57 | -1.02 and 0.209 | -1.16 and 0.905 | -1.3 and 0.14 | -0.782 and 0.179 | -1.44 (inactive) and 0.912 (inactive) | -0.205 and -0.346 | -0.297 and 1 | -0.693 (inactive) and 0.835 (inactive) | -0.246 and 0.49 | -1.28 (inactive) and -1.67 (inactive) | -0.72 (inactive) and 0.989 (inactive) | 0.229 (inactive) and -0.344 (inactive) | 0.152 (inactive) | 0.119 (inactive) and -1.5 (inactive) | -0.0985 (inactive) and 1.78 (inactive) | -0.489 (inactive) and 1.38 (inactive) | -1.04 and 0.51 | -0.319 and -0.148 |
| C=CCN(Cc1ccccc1)C(=O)C(c1cccs1)N(C(=O)/C=C\C(=O)O)c1c(Cl)cccc1CO (stereo not given) | -0.159 and -0.34 | 0.036 and -0.0047 | -0.876 and -0.217 | 1.21 and 1.6 | 1 and -0.538 | -0.267 and -0.148 | 0.426 (inactive) and 0.223 (inactive) | -0.917 and 0.247 | -0.871 and -0.502 | 0.351 (inactive) and -0.519 (inactive) | 0.201 and -0.418 | -0.0348 (inactive) and -0.539 (inactive) | 0.258 (inactive) and -0.385 (inactive) | 0.607 (inactive) and 1.16 (inactive) | 0.165 (inactive) and -0.208 (inactive) | 0.0233 (inactive) and -0.276 (inactive) | 0.759 (inactive) and 0.391 (inactive) | -1.34 (inactive) and 0.456 (inactive) | -0.124 and -1 | -0.0172 and -0.359 |
| C=CCN(CCCCC)C(=O)C1N(c2ccc(CCO)cc2)C(=O)C2C(C(=O)O)C3C=CC21O3 (stereo not given) | -0.0277 and -0.611 | -0.0076 and 0.226 | -0.97 and 0.288 | 0.867 and 0.199 | -0.322 and -1.02 | -0.587 and -1.1 | -0.545 (inactive) and -0.407 (inactive) | 0.647 and 0.562 | 0.743 and 0.912 | -0.792 (inactive) and -0.842 (inactive) | -0.572 and -0.506 | -0.058 (inactive) and 0.644 (inactive) | -0.933 (inactive) and -1.12 (inactive) | -0.0016 (inactive) and 0.598 (inactive) | 0.317 (inactive) and 0.606 (inactive) | -0.611 (inactive) and -0.297 (inactive) | -0.623 (inactive) and -0.0654 (inactive) | -0.689 (inactive) and -0.552 (inactive) | -0.871 and -1.15 | -0.193 and -0.0559 |
| C=CCN(C(=O)C1N(CCCCCCO)C(=O)C2C(C(=O)O)C3C=CC21O3)C(C)(C)C (stereo not given) | 0.698 and -0.443 | -0.356 and -0.171 | 0.159 and 0.187 | 0.576 and 0.13 | -0.566 and -0.866 | -0.872 and -0.997 | -0.373 (inactive) and 0.302 (inactive) | 0.186 and 0.699 | 1.29 and 0.193 | -0.0791 (inactive) and -0.385 (inactive) | -1.01 and -0.273 | 0.158 (inactive) and 0.0807 (inactive) | -0.184 (inactive) and -0.49 (inactive) | -0.708 (inactive) and -0.59 (inactive) | -0.401 (inactive) and -0.484 (inactive) | -0.37 (inactive) and -1.03 (inactive) | -0.739 (inactive) and -0.371 (inactive) | -0.467 (inactive) and -0.281 (inactive) | -0.106 and -0.445 | -0.227 and -0.231 |
